Screening data as filed in PubChem.
The full list was thinned out, with hits kept by preference.
IL-1B inflam inh: inhibitors of inflammasome signaling (IL-1 beta secretion). activity change, % at 57.5 µM. hit rate 4.7% among 360,000. THP-1 LPS/ATP IL-1B secretion, AlphaLISA, 16 h; hits give low values. AID 743279; in the data active = activity change below about -50%; inconclusive = mostly about -30% to -49%
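Secreted IL-1B measured by AlphaLISA bead assay after 16 h compound exposure of THP-1 cells; compounds (final up to 57.5 uM) added 1 h before LPS (250 ng/mL) and ATP (1.25 mM) stimulation; lower signal means less secretion.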
HT1080 IDH1KD tx: HT-1080 IDH1 knockdown cell toxicity (counter line). HT-1080 IDH1 knockdown viability, ATP luminescence, 48 h. Potency, µM (series often up to 46.1 µM), inactives show top-dose activity, negative = toxicity, hits mostly cytotoxic. hit rate 2% among 360,000. AID 686971;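 note: potency is the fitted concentration of half-maximal effect; 0% = DMSO wells and -100% = cell-free medium wells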
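IDH1KD HT-1080 cells, 750/well, RPMI + 5% FBS; compound pinned after 2 h settling; 48 h, 37 °C; CellTiter-Glo luminescence; % activity normalised to DMSO and no-cell wells; curves fitted, classed by r2 and efficacy.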
HT1080NT lethal: kills 2HG-producing HT-1080-NT fibrosarcoma cells. HT-1080-NT fibrosarcoma viability, CellTiter-Glo ATP luminescence, 48 h. Potency, µM (doses to about 46.1 µM), without a hit: top-dose activity, negative = less viability, hits mostly cytotoxic. hit rate 1.6% among 360,000. AID 686970;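 note: NT is the 2HG producing partner of a matched IDH1 knockdown line; potency is the fitted concentration of half-maximal effect; 0% = DMSO-treated cells and -100% = media-only wells without cells; nearly all actives have a fitted effect of over 55% in size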
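Fibrosarcoma NT cells, 750 per well in 5% FBS RPMI, were exposed to compound for 48 hours. Viability: CellTiter-Glo luminescence.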
DT40 TDP1 no CPT: qHTS for Inhibitors of human tyrosyl-DNA phosphodiesterase 1 (TDP1): qHTS in cells in absence of CPT | hit rate 15% among 420,000 | DT40 Tdp1-/- hTDP1 cells, no CPT, ATP luminescence, 48 h | Potency, µM (top dose mostly 46.2 µM), without a hit: top-dose activity change, negative = growth inhibition, hits mostly inhibitors; note: potency is the fitted concentration of half-maximal effect; nearly all actives have a fitted effect of over 55% in size
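A cellular qHTS used chicken DT40 cells lacking endogenous Tdp1 but carrying stably transfected human TDP1. Compounds were applied without camptothecin, and cell growth kinetics were judged by ATP-dependent luminescence after ≥48 hr.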
DT40 TDP1 CPT: growth inhibition of DT40 Tdp1-/-;hTDP1 cells with camptothecin (screen for TDP1 inhibitors); chicken DT40 Tdp1-/-;hTDP1 cells + 20 nM CPT, ATP luminescence, 48 h; Potency, µM (doses to about 46.2 µM), inactives show at the top dose activity change, negative = growth inhibition, most hits filed as inhibitors; hit rate 12% among 420,000; AID 686979; note: potency is the fitted concentration of half-maximal effect; nearly all actives have a fitted effect of over 55% in size
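Chicken DT40 Tdp1-/- cells complemented with human TDP1, 400 cells/well, exposed to compounds plus 20 nM camptothecin for at least 48 h at 37 C; viability read as ATP content by CellTiter-Glo luminescence.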
ALOX12 inh: ALOX12 (human) lipoxygenase inhibition. P18054. purified 12hLO, xylenol orange hydroperoxide absorbance. Potency, µM (top dose mostly 108 µM), for the others: at the top dose activity change, negative = inhibition, usual class: inhibitors. hit rate 1.1% among 580,000. AID 1671190; note: potency is the fitted concentration of half-maximal effect
Target sequence (P18054 whole entry, looked up): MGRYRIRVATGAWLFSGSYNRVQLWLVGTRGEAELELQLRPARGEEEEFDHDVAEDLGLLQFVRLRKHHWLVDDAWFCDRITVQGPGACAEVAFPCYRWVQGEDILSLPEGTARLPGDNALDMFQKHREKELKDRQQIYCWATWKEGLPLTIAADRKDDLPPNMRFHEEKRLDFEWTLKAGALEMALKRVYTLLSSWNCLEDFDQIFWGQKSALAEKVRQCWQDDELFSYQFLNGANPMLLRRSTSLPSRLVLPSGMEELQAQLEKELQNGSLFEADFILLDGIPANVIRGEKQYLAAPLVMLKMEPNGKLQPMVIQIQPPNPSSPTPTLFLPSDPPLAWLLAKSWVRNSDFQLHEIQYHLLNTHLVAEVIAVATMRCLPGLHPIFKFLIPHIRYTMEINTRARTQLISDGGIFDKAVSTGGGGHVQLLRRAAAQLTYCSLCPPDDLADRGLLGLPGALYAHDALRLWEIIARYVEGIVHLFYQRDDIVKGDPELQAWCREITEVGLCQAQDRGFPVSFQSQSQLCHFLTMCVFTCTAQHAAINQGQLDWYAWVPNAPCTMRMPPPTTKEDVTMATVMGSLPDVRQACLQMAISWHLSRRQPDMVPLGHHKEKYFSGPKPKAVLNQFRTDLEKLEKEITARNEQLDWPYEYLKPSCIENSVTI
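Purified human 12hLO at 150 nM in 25 mM Hepes, 0.01% Triton X-100, pH 7.0, preincubated 15 min at room temperature with compound. Reaction started with 40 uM arachidonic acid, 30 min at room temperature. Hydroperoxide measured by Fe-xylenol orange, 573/405 nm absorbance ratio.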
Active calls of the source: *; ? = inconclusive; . = no result given; [ ] = another dose, or the depositor's remark. Unless noted, calls come from the whole dose curve; as a rule, active = well fitted curve in the direction sought with a large enough effect; inconclusive = small, poorly fitted or top-dose-only effect, or another doubt; inactive = no such curve, though single readings can be large; an effect the other way counts as inactive or inconclusive. Unless noted, % is set by controls: 0 for no effect and ±100 for the full control effect.

SMILES	IL-1B inflam inh	HT1080 IDH1KD tx	HT1080NT lethal	DT40 TDP1 no CPT	DT40 TDP1 CPT	ALOX12 inh
CN(C)c1ccccc1-c1cc(NC=O)c2ncc(-c3cccc(C(F)(F)F)c3)n2c1	-74*	29µM*	?	23µM*	?	?
COc1ccc(N2CCN(c3ncnc4onc(-c5ccc(F)cc5)c34)CC2)cc1	.	.	.	?	?	-18%
CCc1cccc(C)c1NC(=O)C1CC(=O)N(C2CCCC2)C1 (configuration not stated)	-15	1%	-5%[9.24 µM]	-5%	-17%	4%
Cc1oc2c(c1C(=O)NC1CCN(C)CC1)CN(Cc1ccc(F)cc1)CC2	.	.	.	.	.	-4%
COCC(=O)N1CCC2(CC1)CN(c1ccc(-c3ccccc3)cc1)C2	.	.	.	5.8µM*	8.2µM*	5%[57.4 µM]
COc1ccc(-c2nnc(CSc3nc4ccccc4c(=O)n3CC(C)C)o2)cc1OC	-16	?	?	16µM*	?	3%
C=CCCC1CN(Cc2ccc(OC)cc2)S(=O)(=O)c2c(cccc2N(C)S(=O)(=O)c2ccc(C)cc2)O1 (configuration not stated)	.	.	.	.	.	1%
COc1ccccc1/C=C/C=N/n1c(-c2n[nH]c3c2CCC3)n[nH]c1=S	-23	?	-2%	13µM*	?	?
CC(C)N1C(=O)/C(=C\c2nc3ccccc3c(=O)[nH]2)c2ccccc21	-100*	?	?	29µM*	?	?
CCCCc1ccc(C(=O)Nc2ccc3nc(N(CC)CC)cc(C)c3c2)cc1	.	.	.	18µM*	?	-17%
Cc1ccc([N+](=O)[O-])cc1NC(=O)c1ccc(C(C)(C)C)cc1	?	-14%[9.24 µM]	?	13µM*	?	12%
COc1ccc(/C=N/NC(=O)c2ccccc2Cl)cc1CSc1nc2ccccc2s1	50	?	4.5µM*	4.6µM*	5.8µM*	-22%
CC(C)(C)OC(=O)NCc1ccc(CNC(=O)c2[nH]cnc2C(=O)N[C@@H](Cc2ccccc2)C(=O)OCc2ccccc2)cc1	4	-6%	-27%	23µM*	?	8%
CC(C)NC(=O)N1CCCC2(CCN(C(=O)c3cc(C(F)(F)F)cc(C(F)(F)F)c3)CC2)C1	.	.	.	?	-6%	-23%[57.4 µM]
COc1cc(NC(=O)c2noc3c2CCC3)c(OC)cc1Cl	25	-7%	7%	-27%	-22%	26%
CCOc1ccc(-c2cn3ccccc3n2)cc1[N+](=O)[O-]	9	16µM*	15µM*	?	?	-14%
COc1ccc(-c2noc(Nc3ccccc3)n2)cc1	.	.	.	.	.	-5%
C[C@@H](NC(=O)c1cnccn1)c1onc(-c2ccc(F)cc2)c1C(=O)O	.	.	.	.	.	-22%[176 µM]
Cc1ccc(NC(=O)c2nc(S(C)(=O)=O)ncc2N(Cc2ccco2)Cc2ccccc2F)c(C)c1	.	.	.	9.2µM*	12µM*	-14%
C[C@H](CO)N1C[C@H](C)[C@H](CN(C)Cc2ccc(Oc3ccccc3)cc2)Oc2ccc(NC(=O)Nc3cccc4ccccc34)cc2CC1=O	4	-17%	-3%	?	?	-3%
O=C(O)CC12CC3CC(C1)CC(O[N+](=O)[O-])(C3)C2	.	.	.	.	.	-18%
CCCCCn1c(CN2CCN(Cc3ccccc3)CC2)nc2c1c(=O)n(C)c(=O)n2C	0	2%	4%	15µM*	15µM*	-1%
C/C(=N\NC(=O)c1c(Cl)c(C)nn1C)c1ccc(NC(=O)C2CCC2)cc1	101	0.82µM*	1.6µM*	0.37µM*	0.65µM*	-1%
CNc1nc(N2CCCN(C)CC2)nc2cc(OC)c(OC)cc12	.	-19%	-10%	11µM*	14µM*	.
O=C(NCc1nc(-c2ccc(Cl)cc2)no1)Nc1cccc2ccccc12	.	.	.	.	.	-2%
SMILES	IL-1B inflam inh	HT1080 IDH1KD tx	HT1080NT lethal	DT40 TDP1 no CPT	DT40 TDP1 CPT	ALOX12 inh
COc1ccc(C(=O)N2CCCCCCN(C)C(=O)[C@@H]3CCC[C@@H]32)cc1F	.	.	.	.	.	5%
Cc1ccc2c(CN(C)Cc3ccccc3)cc(=O)oc2c1C	2	?	?	15µM*	-22%	0%
CCN1CCc2c(C#N)c(N3CCCCC3)nc(NCc3ccccc3)c2C1	-24	?	?	16µM*	21µM*	?
COc1ccc2c(c1)c1c(c(=O)n(-c3ccccc3C)c(=O)n1CC(N)=O)n2C	.	.	.	?	-29%	-24%
COCCCn1c(SCc2nnc(-c3ccc(OC)c(OC)c3)o2)nnc1-c1ccncc1	-3	-9%	-3%	-18%	-3%	444%
Oc1ccc(-c2nc3c4c(ncn3n2)-c2ccccc2CC42CCCC2)cc1	-1	17%	12%	16µM*	15µM*	-19%
C[C@@]12C(=O)N(c3ccc(C(F)(F)F)cc3)C(=O)N1[C@@H]1c3ccccc3OC[C@@H]1[C@H]2c1ccccc1	0	2%	8%	10µM*	7.3µM*	.
NC(=O)c1cccc(-c2coc3c(C(=O)NC4CCCCC4)cccc23)c1	-15	?	?	8.2µM*	?	0%
COC(=O)c1c(NC(=O)c2ccccc2C(=O)O)sc2c1CCC2	5	-15%	-18%	-8%	-12%	49%
COC(=O)c1ccc(Oc2nc(N3CCCCC3)nc(N3CCOCC3)n2)cc1	-55*	-10%	-10%	-20%	-23%	-8%
Cc1onc(-c2c(Cl)cccc2Cl)c1C(=O)N/N=C(\N)COc1ccc(Cl)cc1	50	?	?	5.2µM*	5.2µM*	?
Cc1nc2c(c(C)nn2-c2ccccc2)c(C)c1CCC(=O)NCCc1ccccc1	.	.	.	21µM*	21µM*	3%
Cc1nc2ccccc2nc1N/N=C/c1ccc(O)cc1	5	5%	2%	0%	-3%	-22%
Cc1ccc(C(=O)NNC(=S)NC(=O)c2ccccc2)cc1	47	?	?	16µM*	18µM*	0%
